# Laboratory results reported in ChEMBL document CHEMBL1961873, “Compounds: GSK PKIS; Assays: Nanosyn kinase panel” (2012).
# Assays:
# [1] = target: T1, Serine/threonine-protein kinase TBK1 (Homo sapiens) (UniProt Q9UHD2); conditions: at 1 µM;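 note: values are mean inhibition of TBK1, screened as part of the GSK published kinase inhibitor set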
# T1 sequence (whole entry): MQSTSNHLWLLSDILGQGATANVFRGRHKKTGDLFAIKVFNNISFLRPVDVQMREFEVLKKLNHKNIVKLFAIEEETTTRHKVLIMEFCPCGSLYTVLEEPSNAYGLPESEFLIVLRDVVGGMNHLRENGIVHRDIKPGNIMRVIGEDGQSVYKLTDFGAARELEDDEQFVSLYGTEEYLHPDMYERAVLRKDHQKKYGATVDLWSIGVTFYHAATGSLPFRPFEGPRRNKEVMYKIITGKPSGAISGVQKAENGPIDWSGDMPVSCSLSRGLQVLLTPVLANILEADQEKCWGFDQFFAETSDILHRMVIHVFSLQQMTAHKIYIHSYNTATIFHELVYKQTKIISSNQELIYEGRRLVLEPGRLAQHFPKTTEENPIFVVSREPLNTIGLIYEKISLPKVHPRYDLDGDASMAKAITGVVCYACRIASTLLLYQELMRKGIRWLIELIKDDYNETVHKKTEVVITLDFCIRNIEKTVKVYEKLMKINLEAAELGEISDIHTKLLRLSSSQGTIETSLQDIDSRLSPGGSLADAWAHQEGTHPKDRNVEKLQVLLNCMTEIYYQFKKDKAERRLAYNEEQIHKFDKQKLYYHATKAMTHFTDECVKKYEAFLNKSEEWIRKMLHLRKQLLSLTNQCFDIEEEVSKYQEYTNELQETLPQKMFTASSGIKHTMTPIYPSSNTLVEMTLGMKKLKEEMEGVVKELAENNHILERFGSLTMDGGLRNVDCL
# [2] = target: T2, Testis-specific serine/threonine-protein kinase 1 (Homo sapiens) (UniProt Q9BXA7); conditions: at 0.1 µM
# T2 sequence (whole entry): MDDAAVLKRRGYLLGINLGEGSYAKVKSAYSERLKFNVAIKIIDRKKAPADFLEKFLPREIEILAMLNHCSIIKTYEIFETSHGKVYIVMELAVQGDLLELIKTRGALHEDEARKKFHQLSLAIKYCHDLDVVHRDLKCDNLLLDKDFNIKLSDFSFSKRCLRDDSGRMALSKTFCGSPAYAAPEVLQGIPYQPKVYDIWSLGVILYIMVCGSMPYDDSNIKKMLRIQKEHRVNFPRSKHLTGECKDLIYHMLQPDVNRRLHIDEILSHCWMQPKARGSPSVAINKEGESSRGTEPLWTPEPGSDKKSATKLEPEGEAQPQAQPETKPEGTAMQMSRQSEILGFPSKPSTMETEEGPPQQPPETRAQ
# [3] = target: T2, Testis-specific serine/threonine-protein kinase 1 (Homo sapiens); conditions: at 1 µM
# [4] = target: T3, Testis-specific serine/threonine-protein kinase 2 (Homo sapiens) (UniProt Q96PF2); conditions: at 0.1 µM
# T3 sequence (whole entry): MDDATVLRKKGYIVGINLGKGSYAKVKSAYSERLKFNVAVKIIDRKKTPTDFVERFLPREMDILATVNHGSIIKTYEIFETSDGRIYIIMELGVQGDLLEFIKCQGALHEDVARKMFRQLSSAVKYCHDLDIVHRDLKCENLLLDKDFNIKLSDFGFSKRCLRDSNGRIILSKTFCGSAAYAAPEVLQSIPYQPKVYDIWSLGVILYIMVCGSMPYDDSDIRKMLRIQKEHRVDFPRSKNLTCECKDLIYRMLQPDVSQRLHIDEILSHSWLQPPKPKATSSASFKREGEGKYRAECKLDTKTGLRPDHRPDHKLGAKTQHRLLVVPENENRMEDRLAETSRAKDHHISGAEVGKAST
# [5] = target: T3, Testis-specific serine/threonine-protein kinase 2 (Homo sapiens); conditions: at 1 µM
# [6] = target: Casein kinase I isoform alpha (Homo sapiens) (UniProt P48729); conditions: at 0.1 µM
# [7] = target: Casein kinase I isoform alpha (Homo sapiens) (UniProt P48729); conditions: at 1 µM
# [8] = target: Casein kinase I isoform gamma-1 (Homo sapiens) (UniProt Q9HCP0); conditions: at 0.1 µM
# [9] = target: Casein kinase I isoform gamma-1 (Homo sapiens) (UniProt Q9HCP0); conditions: at 1 µM
# [10] = target: Casein kinase I isoform gamma-2 (Homo sapiens) (UniProt P78368); conditions: at 0.1 µM
# [11] = target: Casein kinase I isoform gamma-2 (Homo sapiens) (UniProt P78368); conditions: at 1 µM
# [12] = target: Casein kinase I isoform gamma-3 (Homo sapiens) (UniProt Q9Y6M4); conditions: at 0.1 µM
# [13] = target: Casein kinase I isoform gamma-3 (Homo sapiens) (UniProt Q9Y6M4); conditions: at 1 µM
# [14] = target: Cyclin-dependent kinase 1 (Homo sapiens) (UniProt P06493); conditions: at 0.1 µM
# [15] = target: Cyclin-dependent kinase 1 (Homo sapiens) (UniProt P06493); conditions: at 1 µM
# [16] = target: Cyclin-dependent kinase 2 (Homo sapiens) (UniProt P24941); conditions: at 0.1 µM
# [17] = target: Cyclin-dependent kinase 2 (Homo sapiens) (UniProt P24941); conditions: at 1 µM
# [18] = target: Cyclin-dependent kinase 2 (Homo sapiens) (UniProt P24941); conditions: at 0.1 µM; remark: listed apart in the source
# [19] = target: Cyclin-dependent kinase 2 (Homo sapiens) (UniProt P24941); conditions: at 1 µM; remark: listed apart in the source
# [20] = target: CDK3/Cyclin E (Homo sapiens) (UniProt P24864+Q00526); conditions: at 0.1 µM;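 note: reported percentages are mean inhibition values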
# CDK3/Cyclin E (Homo sapiens), sequence (P24864 whole entry, looked up): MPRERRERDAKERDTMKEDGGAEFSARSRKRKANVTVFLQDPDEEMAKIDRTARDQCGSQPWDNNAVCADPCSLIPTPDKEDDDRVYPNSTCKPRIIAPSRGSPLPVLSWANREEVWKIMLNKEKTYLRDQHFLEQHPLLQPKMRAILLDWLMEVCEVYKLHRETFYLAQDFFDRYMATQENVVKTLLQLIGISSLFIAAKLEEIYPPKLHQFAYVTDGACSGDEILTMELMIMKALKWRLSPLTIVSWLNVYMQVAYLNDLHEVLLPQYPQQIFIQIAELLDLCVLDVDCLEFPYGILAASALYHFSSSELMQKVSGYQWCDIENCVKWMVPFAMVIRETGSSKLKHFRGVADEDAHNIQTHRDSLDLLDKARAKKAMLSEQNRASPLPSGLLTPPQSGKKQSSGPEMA
# CDK3/Cyclin E (Homo sapiens), sequence (Q00526 whole entry, looked up): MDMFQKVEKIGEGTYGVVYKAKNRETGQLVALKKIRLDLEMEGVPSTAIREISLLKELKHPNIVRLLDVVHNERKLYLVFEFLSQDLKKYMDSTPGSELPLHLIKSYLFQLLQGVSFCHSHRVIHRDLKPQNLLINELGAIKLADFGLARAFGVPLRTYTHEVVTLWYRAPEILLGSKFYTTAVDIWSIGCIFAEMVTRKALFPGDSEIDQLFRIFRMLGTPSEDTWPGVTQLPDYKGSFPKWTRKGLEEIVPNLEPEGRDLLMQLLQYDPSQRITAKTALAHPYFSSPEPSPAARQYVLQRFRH
# Casein kinase I isoform gamma-3 (Homo sapiens), sequence (Q9Y6M4 whole entry, looked up, canonical isoform): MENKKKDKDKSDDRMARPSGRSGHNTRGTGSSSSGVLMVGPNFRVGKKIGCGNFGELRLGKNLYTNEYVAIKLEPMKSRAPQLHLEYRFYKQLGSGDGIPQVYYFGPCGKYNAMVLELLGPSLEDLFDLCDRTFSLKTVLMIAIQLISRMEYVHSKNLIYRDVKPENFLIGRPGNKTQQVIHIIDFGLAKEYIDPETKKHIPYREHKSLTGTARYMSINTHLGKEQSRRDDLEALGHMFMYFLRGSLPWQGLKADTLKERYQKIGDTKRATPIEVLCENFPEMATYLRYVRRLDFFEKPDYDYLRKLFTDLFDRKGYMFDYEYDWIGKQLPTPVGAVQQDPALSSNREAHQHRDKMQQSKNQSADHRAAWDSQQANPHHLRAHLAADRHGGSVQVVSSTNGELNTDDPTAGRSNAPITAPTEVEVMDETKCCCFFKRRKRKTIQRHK
# Casein kinase I isoform alpha (Homo sapiens), sequence (P48729 2-337 limits assumed): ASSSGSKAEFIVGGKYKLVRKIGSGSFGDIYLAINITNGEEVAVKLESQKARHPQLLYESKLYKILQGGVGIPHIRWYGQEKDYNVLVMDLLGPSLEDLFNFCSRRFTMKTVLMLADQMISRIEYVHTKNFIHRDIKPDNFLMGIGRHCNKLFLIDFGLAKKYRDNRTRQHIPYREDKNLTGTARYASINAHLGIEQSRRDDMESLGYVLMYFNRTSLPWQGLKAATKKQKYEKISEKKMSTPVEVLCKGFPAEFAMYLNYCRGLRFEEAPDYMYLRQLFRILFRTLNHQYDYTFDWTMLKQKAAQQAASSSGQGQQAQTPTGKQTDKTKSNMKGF
# Casein kinase I isoform gamma-1 (Homo sapiens), sequence (Q9HCP0 whole entry, looked up, canonical isoform): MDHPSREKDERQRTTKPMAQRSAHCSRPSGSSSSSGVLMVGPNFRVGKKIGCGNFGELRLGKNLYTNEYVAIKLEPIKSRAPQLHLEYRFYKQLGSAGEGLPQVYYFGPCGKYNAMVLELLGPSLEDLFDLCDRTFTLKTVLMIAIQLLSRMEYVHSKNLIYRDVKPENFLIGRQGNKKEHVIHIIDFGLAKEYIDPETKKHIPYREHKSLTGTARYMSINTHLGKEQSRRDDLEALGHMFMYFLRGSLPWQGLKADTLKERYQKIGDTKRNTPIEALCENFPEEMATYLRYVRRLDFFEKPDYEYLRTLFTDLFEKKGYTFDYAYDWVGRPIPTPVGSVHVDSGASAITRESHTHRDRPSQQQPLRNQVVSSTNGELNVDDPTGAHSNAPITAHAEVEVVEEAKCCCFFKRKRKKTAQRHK
# Cyclin-dependent kinase 1 (Homo sapiens), sequence (P06493 whole entry, looked up): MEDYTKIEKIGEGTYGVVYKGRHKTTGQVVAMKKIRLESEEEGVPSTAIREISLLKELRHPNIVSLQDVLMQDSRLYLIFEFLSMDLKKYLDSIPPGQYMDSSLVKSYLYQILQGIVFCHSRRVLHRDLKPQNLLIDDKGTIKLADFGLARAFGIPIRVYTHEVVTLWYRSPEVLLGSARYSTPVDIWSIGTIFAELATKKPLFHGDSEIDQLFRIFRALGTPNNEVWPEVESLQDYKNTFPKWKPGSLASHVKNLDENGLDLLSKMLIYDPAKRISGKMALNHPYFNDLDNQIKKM
# Casein kinase I isoform gamma-2 (Homo sapiens), sequence (P78368 whole entry, looked up, canonical isoform): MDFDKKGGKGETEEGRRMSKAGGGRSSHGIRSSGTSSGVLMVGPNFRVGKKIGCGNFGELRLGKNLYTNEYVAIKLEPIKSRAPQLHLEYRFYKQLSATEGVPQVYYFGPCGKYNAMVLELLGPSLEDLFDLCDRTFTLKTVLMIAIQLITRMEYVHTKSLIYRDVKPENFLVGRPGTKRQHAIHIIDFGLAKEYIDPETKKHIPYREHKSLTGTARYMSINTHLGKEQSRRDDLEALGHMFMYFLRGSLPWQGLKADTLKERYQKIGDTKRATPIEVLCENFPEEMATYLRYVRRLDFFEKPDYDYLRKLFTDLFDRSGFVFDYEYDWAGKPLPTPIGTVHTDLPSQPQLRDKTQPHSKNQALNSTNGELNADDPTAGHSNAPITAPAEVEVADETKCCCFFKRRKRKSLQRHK
Compound,inhibition [1],inhibition [2],inhibition [3],inhibition [4],inhibition [5],inhibition [6],inhibition [7],inhibition [8],inhibition [9],inhibition [10],inhibition [11],inhibition [12],inhibition [13],inhibition [14],inhibition [15],inhibition [16],inhibition [17],inhibition [18],inhibition [19],inhibition [20]
CS(=O)(=O)CCNCc1nc(-c2ccc3ncnc(Nc4ccc(OCc5cccc(C(F)(F)F)c5)cc4)c3c2)cs1,0.57%,2.83%,2.19%,0.45%,0.58%,0.49%,4.64%,1.2%,2.03%,0.96%,1.13%,0.51%,-0.03%,2.33%,2.13%,1.96%,-0.45%,1.42%,0.41%,-1.59%
Oc1cccc(-c2nc(-c3ccccc3)[nH]c2-c2ccncc2)c1,2.77%,5.01%,2.8%,3.51%,2.57%,12.6%,23.9%,2.26%,3.29%,2.14%,2.78%,2.62%,2.68%,0.66%,2.64%,1.15%,-1.31%,5.08%,6.33%,4.62%
CCS(=O)(=O)c1ccc(OC)c(Nc2ncc(-c3cccc(OC)c3)o2)c1,9.22%,1.15%,-0.25%,1.31%,-3.49%,1.44%,6.31%,2.59%,6.2%,1.91%,3.73%,3.1%,5.62%,-0.89%,2.51%,1.38%,5.48%,2.62%,7.35%,0.48%
C[C@@H](Oc1cc(-n2cnc3ccc(OCC4CCN(C)CC4)cc32)sc1C(N)=O)c1ccccc1C(F)(F)F,-1.33%,1.47%,22.4%,-1.17%,-0.35%,-4.16%,-1.43%,-1.72%,-1.25%,-1.74%,-3.37%,-1.08%,-3.59%,2.12%,3.02%,-0.78%,2.52%,-0.93%,0.83%,-1.54%
COc1cccc(-n2nc(C)c3c(N/N=C(\C)c4ccncc4)ncnc32)c1,-1.57%,1.47%,1.88%,-0.53%,-0.42%,-1.81%,0.17%,0.02%,0.62%,0.14%,0.28%,-0.15%,-0.59%,0.65%,2.77%,1.78%,7.56%,1.09%,2.33%,-0.92%
O=C(Nc1ccc(Oc2ccc3[nH]c(NC(=O)c4ccco4)nc3c2)cc1)Nc1cc(C(F)(F)F)ccc1F,0.97%,0.73%,0.2%,0.45%,-0.72%,0.72%,1.23%,-3.78%,-2.12%,-4.05%,-2.38%,-2.82%,-2.32%,-5.04%,-3.69%,-3.1%,3.18%,-4.34%,-4%,-0.43%
CCn1c(-c2nonc2N)nc2ccc(F)cc21,4.44%,5.02%,7.33%,2.94%,4.64%,3.7%,4.99%,4.91%,5.86%,5.17%,5.68%,5.66%,3.59%,0.74%,1.27%,1.3%,7.59%,3.91%,5.8%,3.47%
NC(=O)c1sc(-n2cnc3ccccc32)cc1OCc1ccccc1Br,2.68%,3.19%,4.53%,0.6%,1.24%,2.22%,7.23%,3.55%,5.15%,3.34%,5.04%,2.52%,3.56%,4.32%,6.19%,7.43%,5.68%,4.88%,8.08%,-2.25%
CCOc1nccc2c1nc(-c1nonc1N)n2CC,6.01%,3.94%,4.63%,2.77%,4.45%,3.85%,2.28%,2.65%,1.76%,1.95%,1.13%,1.1%,0.56%,0.5%,2.69%,0.81%,2.63%,2.66%,5.12%,2.48%
C[C@@H](Oc1cc(-n2cnc3ccc(OC[C@@H](O)CO)cc32)sc1C(N)=O)c1ccccc1Cl,-0.29%,0.57%,1.14%,-0.99%,0.82%,2.6%,3.43%,-1.5%,2.39%,-1.3%,-0.43%,-1.73%,1.34%,0.5%,3.21%,1.64%,2.63%,-2.32%,3.99%,1.36%
FC(F)(F)c1ccc(-c2nn3ncccc3c2-c2ccnc(Nc3ccc4c(c3)OCCO4)n2)cc1,4.67%,1.27%,4.75%,2.11%,5.84%,9.84%,4.54%,-0.1%,0.59%,0.52%,0.81%,0.18%,1.72%,5.01%,4.37%,1.49%,-1.87%,5.4%,5.36%,7.17%
N#Cc1c(NC(=O)c2ccccc2F)sc2c1CCCC2,-0.25%,0.47%,0.66%,0.05%,0.04%,-1.71%,-1.69%,-1.23%,-0.65%,-1.34%,-1.07%,-2.12%,-0.42%,1.03%,1.65%,-0.45%,0.88%,-2.16%,-0.2%,-1.77%
CC(C)c1ccc2c(c1)NC(=O)/C2=N/Nc1ccc(S(N)(=O)=O)cc1,-0.26%,-0.2%,1.24%,0.12%,0.46%,0.06%,0.18%,0.11%,0.56%,0.63%,0.09%,1.05%,0.02%,2.52%,6.84%,5.99%,28.9%,3.16%,18.9%,1.54%
CN(C)c1cc2c(Nc3ccc4c(cnn4Cc4ccccc4)c3)ncnc2cn1,3.14%,3.54%,-2.44%,1.31%,-1.33%,0.64%,4.63%,2.47%,3.24%,2.05%,2.69%,1.93%,2.19%,0.49%,1.95%,1.76%,4.21%,2.18%,3.51%,0.35%
CN(C)C(=O)O[C@H]1CN[C@H](C#Cc2cc3ncnc(Nc4ccc(OCc5cccc(F)c5)c(Cl)c4)c3s2)C1,4.42%,1.61%,0.19%,0.42%,-1.25%,-3.89%,2.94%,1.92%,2.06%,2.17%,1.66%,1.79%,0.71%,0.08%,-0.52%,1.13%,1.7%,3.08%,3.18%,0.39%
Nc1nccc(-c2c(-c3ccc(F)cc3)ncn2CCCN2CCOCC2)n1,4.85%,3.5%,3.45%,2.07%,2.83%,6.3%,27.3%,3.45%,5.49%,2.84%,4.12%,3.31%,6.54%,0.36%,2.84%,1.82%,-4.06%,2.73%,2.71%,4.59%
COc1cc2ncnc(Nc3ccc(C)c(O)c3)c2cc1OC,5.95%,3.91%,3.21%,1.77%,2.03%,4.56%,5.91%,4.01%,4.87%,4.2%,4.75%,1.97%,4.02%,0.59%,4.09%,1.34%,1.09%,4.69%,6.24%,4.08%
NS(=O)(=O)c1ccc(N/N=C2\C(=O)Nc3ccc(Cl)cc32)cc1,9.93%,4.37%,6.32%,3.29%,2.98%,3.27%,4.21%,2.59%,3.4%,2.56%,3.33%,1.35%,3.48%,8.41%,42.5%,46.7%,102%,58.5%,80.5%,40.8%
Cc1nc(-c2ccccc2)n2nc(NCCCN3CCOCC3)ncc12,6.52%,0.26%,3.44%,0.32%,0.77%,1.74%,8.04%,2.06%,2.66%,2.09%,2.19%,1.6%,1.78%,1.76%,2.4%,2.24%,2.48%,2.24%,4.68%,-1.66%
Cc1cc(O)cc(C)c1/C=C/c1cncc(C(=O)N(C)C)c1,4.11%,4.05%,0.84%,2.08%,0.19%,1.94%,3.01%,1.26%,1.95%,1.03%,3.24%,0.86%,-0.84%,1.02%,5.98%,2.51%,0.67%,1.36%,4.91%,1.4%
COC(=O)Nc1nc2cc(Oc3ccc(NC(=O)Nc4cccc(Br)c4)cc3)ccc2[nH]1,3.82%,2.91%,2.52%,2.72%,2.43%,4.89%,9.35%,1.77%,2.02%,0.89%,1.6%,-0.42%,1.82%,1.34%,2.26%,3.2%,-0.87%,1.48%,2.15%,2.04%
